Test results published in PubChem BioAssay AID624418 (National Center for Advancing Translational Sciences (NCATS), 2012).
Out of some 410,000 compounds screened, about 530 (0.13%) were called active. Inconclusive results (about 5%) are left out. Calls come from the whole dose curve; as a rule, active = well fitted inhibition curve with a large enough effect; inconclusive = small, poorly fitted or top-dose-only effect, or another doubt; inactive = no such curve, though single readings can be large or run the other way. Shown is part of a subset that was picked to be rich in actives. Where a call stands in place of a potency, no number is given.

assay: qHTS of GLP-1 Receptor Inverse Agonists: Cytotox Screen; conditions: HEK293 cAMP-luciferase reporter cells, luminescence, 24 h; series mostly up to 38.3 µM;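 note: loss of luciferase light is scored as toxicity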
Procedure, shortened: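 Step one: seed cells (200 cells/uL, DMEM with 10% Nu serum, 1% pen-strep). Step two: 12-hour incubation at 37 deg C. Step three: pin 23 nL compound, incubate 24 hr. Step four: add luciferase reagent, read luminescence 12 min later.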
Potency is the fitted concentration of half-maximal effect.

Row | SMILES | Potency
1 | O=C(CCl)Nc1cccc(CP(=O)(c2ccccc2)c2ccccc2)c1 | 3.16 µM (active)
2 | O=C(Cn1cnc2c(oc3ccccc32)c1=O)Nc1ccc(OC(F)(F)F)cc1 | inactive
3 | Cc1nc(SCCOc2ccc(Cl)cc2)[nH]c(=O)c1Cc1ccccc1 | inactive
4 | O=C(c1ccc(Cl)cc1)n1nc(-c2cccnc2)nc1NCc1ccc(F)cc1 | inactive
5 | CCOc1cc(C2c3c(-c4ccc(Br)cc4)n[nH]c3C(=O)N2c2ccc(Cl)cc2)ccc1O (stereo unspecified) | inactive
6 | O=C(Nc1cc(C(F)(F)F)ccc1Cl)c1nc2ccccc2nc1N1CCCCC1 | inactive
7 | CCC(Sc1nc2n[nH]c(C)c2c(=N)n1-c1ccccc1Cl)C(=O)N(CC)CC (stereo unspecified) | inactive
8 | Cc1ccc(CCNC(=O)c2ccc(CS(=O)(=O)Cc3cccc(C)c3)o2)cc1 | inactive
9 | CCc1ccc(NC(=O)Cn2c(=O)n(CCC(=O)NCc3ccc4c(c3)OCO4)c(=O)c3ccccc32)cc1 | inactive
10 | CC(C)CN1CCC1(C)C(=O)Nc1ccc(OC(F)F)cc1 (stereo unspecified) | inactive
11 | Cc1c(CNC2CCCCC2)c(C(=O)O)c(C)n1Cc1cccc(Cl)c1 | inactive
12 | CCOC(=O)C1=CCC2C(=O)N(Cc3ccccc3)C(=O)C12 (stereo unspecified) | inactive
13 | COc1ccc(NC(=O)c2ccc3oc(=O)c(S(=O)(=O)c4ccc(F)cc4)cc3c2)c(OC)c1 | inactive
14 | Cc1cccc(NC(=O)c2ccc(F)c(S(=O)(=O)N(C)C3CCCCC3)c2)c1 | inactive
15 | COc1ccc(C(=O)COC(=O)CCCC(=O)Nc2cc(C(F)(F)F)ccc2Cl)cc1 | inactive
16 | CN(Cc1ccccc1)C(=O)c1cn(C)c2ccc(S(=O)(=O)N3CCCCC3)cc2c1=O | inactive
17 | CCOC(=O)c1c(NC(=O)/C=C/c2ccc(OC)cc2)sc2c1CCC(C)C2 (stereo unspecified) | inactive
18 | Cc1ccc(-n2c(SCC(=O)Nc3cccc(F)c3)nc3c(oc4ccccc43)c2=O)cc1C | inactive
19 | CCOc1ccccc1NC(=O)C1CCCN(S(=O)(=O)c2cn(C)cn2)C1 (stereo unspecified) | inactive
20 | CC(C)N(Cc1ccccc1)C(=S)Nc1ccc(OC(F)F)cc1 | inactive
21 | O=C(Nc1ccc(Oc2ccccc2)cc1)C1CCN(S(=O)(=O)c2ccc(Cl)cc2)CC1 | inactive
22 | Cn1c(C(=O)Nc2cccc(C(F)(F)F)c2)cc2c(=O)n3ccccc3nc21 | inactive
23 | Cc1oc(C)c2c(=O)cc(-c3ccc4c(c3)OCO4)cc(OC(=O)c3ccc(Cl)cc3)c12 | inactive
24 | COC(=O)c1ccc(NC(=O)c2cccc3c2C(=O)N(C2CCCCC2)C3)cc1 | inactive
25 | CCOc1ccc(N(Cc2ccccc2)C(=O)c2nc(S(C)(=O)=O)ncc2Cl)cc1 | 7.94 µM (active)
26 | CSc1ccccc1-c1nnc(NC(=O)c2ccc3c(c2)OCCO3)o1 | inactive
